A number with no mark means an inactive call. Active and inactive are the calls of the source. The call rests on the fitted dose curve; in most records, active means well fitted curve in the direction sought with a large enough effect in the repeat runs; inconclusive means weak or mixed curves; inactive means flat fitted curve, though single readings scatter.
assay: qHTS assay to test for compound auto fluorescence at 535 nm (green) in HepG2 cell free culture (AID 720686); settings: Cell-free medium, green autofluorescence 485/535 nm; series mostly up to 91.3 µM; fluorescence, % of fluorescein control: at the top concentration
Description: U.S. Tox21 Program National Center for Advancing Translational Sciences [NCATS] NIH Chemical Genomics Center [NCGC] U.S. Environmental Protection Agency [EPA] National Institutes of Environmental Health Sciences [NIEHS] National Toxicology Program [NTP] U.S. Food and Drug Administration [FDA] Tox21 Assay Overview: Compound auto fluorescence often interferes with screening of the compound library against various biological targets and signaling pathways. Some of these compounds may have fluorophoric properties. Such properties may interfere with the assay outputs resulting in false positives and/or negatives. To decrease such complications and ensure the compound activities are relevant in terms of biological response, the Tox21 10K compound library was screened for auto fluorescence. From the fluorophores used as reporter signals in our screening assays, the auto fluorescence equivalencies of compounds against three fluorophores have been evaluated: Triamterene, Fluorescein and Rose Bengal sodium for blue, green and red fluorescence, respectively. The fluorescence intensities were measured using Excitation/Emission wavelengths at 405/460nm, 485/535nm and 540/590nm for blue, green and red labels, respectively. This assay includes the green fluorescence data.
Tox21 Assay Protocol Summary: 5 uL of culture medium (MEM containing 10% FBS) per well was dispensed into black wall/clear bottom 1536-well plates using a Multidrop Combi Dispenser (ThermoFisher Scientific, Waltham, MA). After 23 nL compound or DMSO vehicle was transferred into assay plate by a pintool work station (Kalypsys, San Diego, CA), fluorescence intensities in the assay plates were measured by an Envision (PerkinElmer, Shelton, CT) plate reader using three labels for measuring blue, green and red fluorescence at […] 460, 535 and 590nm respectively.
On the % scale 0 is the no-effect control and ±100 the full control effect.

| Compound | fluorescence, % of fluorescein control | outcome |
| --- | --- | --- |
| CC1(C)[C@H](C(=O)O[C@H](C#N)c2cccc(Oc3ccccc3)c2)[C@@H]1/C=C(\Cl)C(F)(F)F | 0.148% |  |
| ClC1=C(Cl)C2(Cl)C3C(Cl)C=CC3C1(Cl)C2(Cl)Cl (stereo not given) |  | inactive |
| FC(Cl)(Cl)Cl | 0.0087% |  |
| C=CC(=O)OCCCCOC(=O)C=C | -0.0272% |  |
| O=S(=O)(c1ccc(Cl)cc1)c1ccc(Cl)cc1 | -0.112% [at 95.7 µM] |  |
| N#CNC#N | 0.0023% [at 95.7 µM] |  |
| C=CC(=O)OCC(COC(=O)C=C)(COC(=O)C=C)COC(=O)C=C | 0.0157% |  |
| COc1ccc(/C(=C/C(=O)N2CCOCC2)c2ccc(Cl)cc2)cc1OC | 0.0353% |  |
| O=[N+]([O-])c1ccc2ccc3cccc4ccc1c2c34 | -0.0239% |  |
| CCCCCCCCCCCCCCCCCCn1cc[n+](C)c1 | 0.0142% |  |
| CC(C)OC(=O)C(O)(c1ccc(Cl)cc1)c1ccc(Cl)cc1 | 0.0528% |  |
| C=CCC1=C(C)C(OC(=O)C2C(C=C(C)C)C2(C)C)CC1=O (stereo not given) | 1.23% [at 95.7 µM] |  |
| CC(=O)[O-].[Tl+] | 0.1% |  |
| [Cl][Sb]([Cl])[Cl] | -0.131% |  |
| O=c1[nH]c2ccccc2n1CCCN1CCC(n2c(=O)[nH]c3cc(Cl)ccc32)CC1 | 0.205% [at 46 µM] |  |
| O=CC(Br)(Br)Br | 0.0512% |  |
| c1ccc(Nc2ccc3ccccc3c2)cc1 |  | inactive |
| CCCCCCCCCC[N+](C)(C)CCCCCCCCCC |  | inactive |
| COP(=O)(OC)SCn1c(=O)oc2cc(Cl)cnc21 | -0.0649% |  |
| C[C@]12CC[C@@H]3c4ccc(OC(=O)N(CCCl)CCCl)cc4CC[C@H]3[C@@H]1CC[C@@H]2O | -0.0122% [at 46 µM] |  |

| Compound | fluorescence, % of fluorescein control | outcome |
| --- | --- | --- |
| COc1cc(C=O)cc2c1[C@H](COC(N)=O)[C@]1(OC(C)=O)ON2C[C@H]2[C@@H]1N2C(C)=O | -0.191% |  |
| CC(C)[C@H](C(=O)O[C@H](C#N)c1cccc(Oc2ccccc2)c1)c1ccc(Cl)cc1 | 0.0694% |  |
| Oc1ccc(C2(c3ccc(O)cc3)c3ccccc3-c3ccccc32)cc1 | -0.0656% |  |
| CC[C@H]1C[C@@H]2C[C@H]3c4[nH]c5ccc(OC)cc5c4CCN(C2)[C@@H]13 | 0.11% |  |
| CC(=O)c1cc(C(C)(C)C)cc2c1CCC2(C)C | 0.188% |  |
| N#CCCC(Br)(C#N)CBr (stereo not given) | 0.104% |  |
| O=c1[nH]c2ccccc2n1C1CCN(CCCC(c2ccc(F)cc2)c2ccc(F)cc2)CC1 |  | inactive |
| O=C(CBr)c1ccc(O)cc1 | 0.0118% |  |
| CN(C)C(=S)[S-].CN(C)C(=S)[S-].[Cu+2] | 0.0404% [at 18.6 µM] |  |
| Fc1ccc(Oc2ccnc3cc(Cl)cc(Cl)c23)cc1 | -0.05% |  |
| CC(c1ccc(O)cc1)c1ccc(O)cc1 | 0.0471% |  |
| NNC(=O)c1ccccc1 | -0.0829% [at 95.7 µM] |  |
| CNC(C)Cc1ccc2c(c1)OCO2 (stereo not given) | 0.0393% [at 95.7 µM] |  |
| CCOCn1c(-c2ccc(Cl)cc2)c(C#N)c(Br)c1C(F)(F)F | -0.0229% |  |
| [CH3][Hg][Cl] | 0.0698% |  |
| CCCCCCCCCCCCCCC(Br)C(=O)O (stereo not given) | -0.0191% |  |
| CCCOCC(=Nc1ccc(Cl)cc1C(F)(F)F)n1ccnc1 | -0.0011% |  |
| CN(C)C(=S)S |  | inactive |
| CN(C)S(=O)(=O)N(SC(F)(Cl)Cl)c1ccccc1 | 0.0234% |  |
| CC(C)OS(C)(=O)=O | -0.0004% |  |
